The assay can be described thus: inhibitors of arbovirus infection in cells – cell-based, full library, 10K replicate subset, primary screen (AID 1251).
The mark [1] stands for this setting: arbovirus infection cell-based antiviral screen, at 10 µM, stronger effect = higher value.
[2] abbreviates: arbovirus infection cell-based antiviral screen; at 10 µM; stronger effect = higher value.
Setting [3] is: arbovirus infection cell-based antiviral screen; measured here: 10K subset replicate screen; at 10 µM; stronger effect = higher value.

The whole screen tested about 200,000 compounds, of which about 720 (0.36%) were called active. No stated cut-off is given here; in the data, active means inhibition above about 30%; inactive means the rest, inconclusive results apart. For the sample, actives were picked, then their nearest neighbours and some compounds at random.

With `NC(=O)COc1ccc(NC(=O)c2ccccc2-c2ccccc2)cc1`, the inhibition under setting [1] was -1.27% (inactive).
The same measure, in the same setting: as for `CCn1c(SCC(=O)Nc2ccccc2F)nc2c(c1=O)SC(C)C2` (stereo unspecified), the figure is 13.7% (inactive).
For `COCCn1c(SCC(=O)Nc2cc(Cl)ccc2OC)nc2c(c1=O)SC(C)C2` (stereo unspecified), the inhibition was 31.7% (active) under setting [2] and 23% under setting [3].
For the compound `CC1Cc2nc(SCC(=O)Nc3ccccc3F)n(C)c(=O)c2S1` (stereo unspecified), the inhibition under setting [1] was 6.16% (inactive).
The same measure, in the same setting: the result for `COc1ccc(C)cc1NC(=O)CSc1ccc(Cl)cc1` reads 3.07% (inactive); that for `O=C(CSc1ccccc1)Nc1cc(Cl)ccc1Oc1ccccc1`, 31.3% (active); that for `CC(=O)Nc1ccc(SCC(=O)Nc2ccccc2Oc2ccccc2)cc1`, -11.3% (inactive).
Same read-out and setting: the result for `C=Cn1c(C(=O)O)ccc1-c1ccc(OC)cc1` reads -6.55% (inactive); that for `CCn1c(-c2cccnc2Cl)nc2cc(C)c(C)cc21`, 9.84% (inactive).
Same read-out and setting: the result for `CCn1cnc2scc(-c3ccc(C)c(C)c3)c2c1=O` reads -10.7% (inactive); that for `COc1ccc(-c2csc3ncnc(Oc4ccc5c(C)cc(=O)oc5c4)c23)cc1`, -19% (inactive).
With `Cc1cc(F)ccc1S(=O)(=O)Nc1ncnc2scc(-c3ccc(F)cc3)c12`, under setting [1], the inhibition was 34.8% (active).
Take `Cc1cccc(C)c1NC(=O)Nc1ccccc1-n1ccnc1`: under setting [1], the inhibition is 0% (inactive).
In the case of `CCN(/N=C/c1ccc(N(C)C)cc1)c1nc2ccccc2[nH]1`, the inhibition under setting [1] is -9.69% (inactive).
On the same count and under the same terms, the result for `CCNC(=S)NNC(=O)C1CCN(Cc2ccccc2)CC1` reads 0.25% (inactive); that for `CCN(CCO)C(=S)Nc1cc(C(=O)OC)ccc1C(=O)OC`, -0.56% (inactive).
As to `CC(=O)Nc1ccc(Sc2ccccc2C(=O)N2CCCC2)cn1`, the inhibition under setting [1] was 12.2% (inactive).
In the case of `CN(C)c1nc(-c2cccnc2)nc(-c2ccc(Cl)cc2)c1C#N`, the inhibition under setting [1] was -9.56% (inactive).
For the compound `O=C(CCN1CCN(C/C=C/c2ccccc2)CC1)Nc1cccc(F)c1`, under setting [1], the inhibition is -4.37% (inactive).
Regarding `CC/C(=N\NC(=S)NC(C)C)c1ccc(OC(F)F)cc1`, the inhibition under setting [1] was 1.93% (inactive).
The same measure, in the same setting: as for `CC(Nc1nc(N2CCCC2)nc2ccccc12)c1ccccc1` (stereo unspecified), the figure is -47.5% (inactive); as for `CC(=O)NC(CC(=O)O)c1ccc(F)cc1` (stereo unspecified), 4.26% (inactive); as for `Cc1ccc(C(CC(=O)O)Nc2nc(N3CCCCC3)nc(N3CCCCC3)n2)cc1` (stereo unspecified), 31.3% (active).
On the same count and under the same terms, as for `O=[N+]([O-])c1ccc2oc(-c3cccc(O)c3)nc2c1`, the figure is 0.35% (inactive).
For `COc1ccc(Nc2nc(NCc3ccco3)nc(N/N=C/c3ccccc3Cl)n2)cc1`, under setting [1], the inhibition was -9.8% (inactive).
Turning to `CC1CCCC(NC(=O)c2cccc(N3CCCC3=O)c2)C1C` (stereo unspecified), under setting [1], the inhibition is 15.1% (inactive).
Still for that read-out and setting: the result for `O=C(Nc1ccc(-c2ccc3nncn3n2)cc1)C1CCCCC1` reads 2.96% (inactive).
Same read-out and setting: as for `CC(CC(=O)O)C(=O)c1ccc(Cl)c([N+](=O)[O-])c1` (stereo unspecified), the figure is 5.76% (inactive); as for `CCO[C@@H]1OC(C(=O)N2CCOCC2)=C[C@H](C)[C@H]1CCCO`, 1.57% (inactive).
Same read-out and setting: the result for `COc1ccc(C(=O)OCC(=O)NC(=O)CCSc2ccccc2)cc1` reads -0.73% (inactive); that for `Cc1ccccc1Nc1scc(-c2ccc(Br)cc2)[n+]1-c1ccccc1C`, 15.8% (inactive).
`O=C(CC1C(=O)NCCN1Cc1ccc(-c2ccccc2)cc1)NCC1CCOCC1` (stereo unspecified): under setting [1], the inhibition was 1.09% (inactive).
Consider `Cc1ccc(CNC(=O)Cn2c(=O)c3sccc3n(Cc3cccc([N+](=O)[O-])c3)c2=O)cc1`, for which, under setting [1], the inhibition was -23.2% (inactive).
On the same count and under the same terms, the result for `C/C(=N\NC(=O)c1ccc(NS(=O)(=O)c2cccs2)cc1)c1ccc2ccccc2c1` reads -27.7% (inactive); that for `O=c1[nH]c(SCc2ccccc2)nnc1-c1ccccc1`, 33.1% (active); that for `Cc1ccccc1CSc1nnc(-c2ccccc2)c(=O)[nH]1`, 1.96% (inactive).
The same measure, in the same setting: as for `c1ccc(CSc2nnc(-c3ccco3)c(-c3ccco3)n2)cc1`, the figure is 13.1% (inactive); as for `O=C(Cn1cnc([N+](=O)[O-])n1)NCCc1ccccc1`, -2.73% (inactive).
On to `O=C(Cc1c(F)cccc1Cl)Nc1ncc([N+](=O)[O-])s1`, for which, under setting [1], the inhibition is 25.4% (inactive).
Still for that read-out and setting: as for `CC(=O)Oc1ccccc1C(=O)Nc1ncc([N+](=O)[O-])s1`, the figure is 31.3% (active); as for `O=C(CCc1ccccc1)Nc1ncc([N+](=O)[O-])s1`, 14.4% (inactive).
For `Cc1ccc(-c2csc(NC(=O)c3cccs3)n2)cc1`, the inhibition under setting [1] was 103% (active).
On the same count and under the same terms, as for `Cc1ccc(-c2csc(NNC(=O)c3ccccc3)n2)cc1`, the figure is -29.2% (inactive); as for `Cc1nc(-c2ccc(NC(=O)c3cccs3)cc2)cs1`, -9.57% (inactive); as for `COc1ccc(OC)c(-c2c(=O)n(OCc3ccccc3Br)c3ccccc3[n+]2[O-])c1`, 6.28% (inactive).
Still for that read-out and setting: the result for `O=C(COC(=O)c1ccccc1)Nc1ccccc1Sc1ccccc1` reads -1.75% (inactive).
The same measure, in the same setting: as for `O=c1[nH]c(CN2CCN(S(=O)(=O)c3ccc4c(c3)OCCO4)CC2)nc2sc3c(c12)CCCC3`, the figure is 11.3% (inactive); as for `CCCCOc1ccc(NC(=O)[C@@H]2CCCN2C(=O)C2CCN(S(=O)(=O)c3ccc(C)cc3)CC2)cc1`, -16.3% (inactive).
Turning to `Cc1cc(C)c(C#N)c(N2CCC(C(N)=O)CC2)n1`, the inhibition under setting [1] was 2.87% (inactive).
The same measure, in the same setting: the result for `CC(NC(=O)C(=O)NN=C1CCC(C(C)(C)C)CC1)c1ccccc1` (stereo unspecified) reads 1.88% (inactive); that for `Cc1sc2nc(CC(N)=O)[nH]c(=O)c2c1-c1ccccc1`, 3.01% (inactive); that for `Cc1ccsc1C1C(C#N)=C(N)OC2=C1C(=O)CC(C)C2` (stereo unspecified), -1.92% (inactive).
Still for that read-out and setting: the result for `C=CCN1C(=O)C(O)(CC(=O)c2ccccn2)c2ccccc21` (stereo unspecified) reads -2.77% (inactive); that for `Cc1ccc(C)c(Cn2nnc3c(=O)[nH]c(C(=O)Nc4ccc(F)cc4)nc32)c1`, 39.7% (active).
For the compound `O=C(Nc1ccc(F)cc1)N1CCCC(c2nc3c(nnn3Cc3ccccc3Cl)c(=O)[nH]2)C1` (stereo unspecified), the inhibition under setting [1] is 12.4% (inactive).
In the case of `Cc1ccc(NC(=O)N2CCC(c3nc4c(nnn4Cc4c(F)cccc4Cl)c(=O)[nH]3)CC2)cc1`, the inhibition under setting [1] is -3.45% (inactive).
`CSCCNCc1cn(-c2ccc(F)cc2F)nc1-c1ccccc1C`: under setting [1], the inhibition is -1.44% (inactive).
Turning to `CCOC(=O)Cc1ncccc1C(=O)Nc1ccc(OC(F)(F)F)cc1`, the inhibition under setting [1] is 4.21% (inactive).
On the same count and under the same terms, as for `Cc1nn(Cc2ccc(Cl)cc2)c(Cl)c1/C=N/NC(=O)CNc1ccccc1F`, the figure is -16.6% (inactive); as for `CC(=O)Nc1ccc(NC(=S)NC(=O)c2ccc([N+](=O)[O-])c(C)c2)cc1`, -7.89% (inactive); as for `O=C(O)c1ccc2c(c1)C(=O)N(NC(=O)c1ccc(O)cc1)C2=O`, -2.03% (inactive).
For the compound `CCC(=O)N1CCN=C1SCc1ccc(F)cc1`, the inhibition under setting [1] was -3.24% (inactive).
On to `O=C(c1ccco1)N1CCN=C1SCc1cccc(Cl)c1`, for which the inhibition by setting is: under setting [2], 5.96% (inactive); under setting [3], 0.055%.
On to `O=C(C1CC1)N1CCN=C1SCc1ccc(Cl)cc1`, for which the inhibition under setting [1] was 55.7% (active).
Same read-out and setting: as for `C/C(=N\NC(=O)CCn1nc(C)cc1C)C(C)(C)C`, the figure is -5.42% (inactive); as for `CCCN(C(=O)CSc1nnnn1C)c1c(N)n(Cc2ccccc2)c(=O)[nH]c1=O`, 21.9% (inactive).
The same measure, in the same setting: the result for `COc1ccc(C2C=C(c3ccc(Br)cc3)Nc3nc(NS(C)(=O)=O)nn32)cc1` (stereo unspecified) reads 61.9% (active); that for `COc1ccc(C2=CC(c3cccc(OC)c3)n3nnnc3N2)cc1` (stereo unspecified), 11.1% (inactive).
Same read-out and setting: as for `Brc1ccc(C2=CC(c3ccco3)n3ncnc3N2)cc1` (stereo unspecified), the figure is 12.4% (inactive); as for `CC1(C)CC(=O)CC2(C1)NCC(c1ccccc1Cl)c1c2[nH]c2ccccc12` (stereo unspecified), -27.8% (inactive).
As to `COc1cccc(Nc2nnc(SCC(=O)N3CC(C)OC(C)C3)s2)c1` (stereo unspecified), under setting [1], the inhibition was 2.66% (inactive).
With `COc1cccc(NC(=O)Nc2nnc(N3CCCCC3C)s2)c1` (stereo unspecified), the inhibition by setting is: under setting [2], 37.5% (active); under setting [3], 24.8%.
For the compound `CCOC(=O)c1csc(NC(=O)Nc2cccc(OC)c2)n1`, under setting [1], the inhibition was 6.16% (inactive).
Still for that read-out and setting: the result for `NC(N)=Nc1nc2ccc(Br)cc2c(=O)[nH]1` reads -2.82% (inactive); that for `CCOc1ccc(C(=O)Nc2cccc(SC)c2)cc1`, 4.43% (inactive); that for `Cc1ccc(C2=C/C(=C\c3cccnc3)C(=O)O2)cc1`, -1.53% (inactive).
On to `O=C(Nc1ccc2c(c1)CCC2)c1cccc(S(=O)(=O)Nc2ccccc2Cl)c1`, for which the inhibition under setting [1] was -3.02% (inactive).
On the same count and under the same terms, as for `Cn1nnnc1SCC(=O)Nc1nc2ccccc2s1`, the figure is 0.23% (inactive); as for `C=CCn1c(SCC(=O)NCc2ccccc2)nnc1-c1cc(Br)ccc1O`, 8.76% (inactive); as for `C=CCn1c(SCC(=O)Nc2nc3ccccc3s2)nnc1-c1ccccc1O`, 47.3% (active).
On the same count and under the same terms, as for `CCOc1c(Cl)cc(/C=N/O)cc1OC`, the figure is 11% (inactive); as for `CCOc1cc(/C=C(/C#N)c2ccc(Cl)cc2)cc(Cl)c1OCC(=O)O`, 51.7% (active).
Turning to `CCOC(=O)CN/C=C(\C#N)c1ccc(F)cc1`, the inhibition under setting [1] is -0.71% (inactive).
Same read-out and setting: as for `CCn1c(/C=C/c2ccc([N+](=O)[O-])o2)nc2ccccc2c1=O`, the figure is -31.9% (inactive); as for `O=c1oc(/C=C/c2ccccc2)nc2ccccc12`, 44.9% (active).
Still for that read-out and setting: as for `S=c1[nH]nc(/C=C/c2ccccc2)o1`, the figure is -0.67% (inactive); as for `CC(C)(C)NC(=O)c1cccc(NC(=O)Cc2ccc(Br)cc2)c1`, 17.2% (inactive); as for `Cc1ccccc1NC(=S)N(CCCN1CCOCC1)Cc1cccs1`, 7.45% (inactive).
Same read-out and setting: the result for `CCCc1cc(=O)[nH]c(SCc2ccc(C#N)cc2)n1` reads 42% (active).
Consider `CCCc1cc(=O)[nH]c(SCc2cc(=O)oc3c(C)c(C)ccc23)n1`, for which the inhibition under setting [1] is 5.14% (inactive).
In the case of `CCCc1cc(=O)[nH]c(SCC(=O)OCc2ccccc2)n1`, under setting [1], the inhibition was 0.37% (inactive).
In the case of `CN1CCN(S(=O)(=O)c2cccc(C(=O)O)c2)CC1`, the inhibition under setting [1] was -0.22% (inactive).
On the same count and under the same terms, the result for `CC(=O)n1cc([C@@H]2C=C(C(=O)N3CCN(Cc4ccc5c(c4)OCO5)CC3)O[C@H](OCc3ccc(CO)cc3)C2)c2ccccc21` reads -8.36% (inactive).
For `COc1ccc(C)cc1NC(=O)c1ccc(-c2ccc(C(C)=O)cc2)o1`, the inhibition under setting [1] is -5.64% (inactive).
As for `Cc1nnc(SCC(=O)NCc2ccccc2)s1`, the inhibition under setting [2] was -3.33% (inactive) and the inhibition under setting [3] stood at 3.33%.
Take `Cc1cccc(NC(=O)CSc2nnc(NC(=O)CN3CCOCC3)s2)c1`: the inhibition under setting [1] was 4.51% (inactive).
The same measure, in the same setting: the result for `Cc1cccc(CSc2nnc(NC(=O)CSc3nnc(C)s3)s2)c1` reads 31.4% (active).

As usually defined, the inhibition is the drop in the measured response relative to a control, in per cent.
